From PubChem BioAssay
SW480 rerep – DNA re-replication induction in SW480 cells | Potency, µM (top dose mostly 46.1 µM), actives largely listed as activators | hit rate 1.8% among 340,000 | SW480 DNA re-replication, Hoechst DNA content imaging, 48 h; also: nearly all actives have a fitted effect of over 55% in size
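Image-based DNA-content assay: after two days of treatment, nuclei were labelled with the DNA dye Hoechst and imaged, and hits were compounds raising the count of nuclei showing high fluorescence intensity.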
RORgamma inh – blocks mouse ROR gamma transcriptional activity | P51450 | Drosophila S2 Gal4-RORgamma UAS-luciferase reporter, 20 h | Potency, µM (doses to about 53.6 µM), usual class: inhibitors | hit rate 5.4% among 310,000 | AID 2551; also: nearly all actives have a fitted effect of over 60% in size
Target sequence (P51450 whole entry, looked up, the tested form may be a part): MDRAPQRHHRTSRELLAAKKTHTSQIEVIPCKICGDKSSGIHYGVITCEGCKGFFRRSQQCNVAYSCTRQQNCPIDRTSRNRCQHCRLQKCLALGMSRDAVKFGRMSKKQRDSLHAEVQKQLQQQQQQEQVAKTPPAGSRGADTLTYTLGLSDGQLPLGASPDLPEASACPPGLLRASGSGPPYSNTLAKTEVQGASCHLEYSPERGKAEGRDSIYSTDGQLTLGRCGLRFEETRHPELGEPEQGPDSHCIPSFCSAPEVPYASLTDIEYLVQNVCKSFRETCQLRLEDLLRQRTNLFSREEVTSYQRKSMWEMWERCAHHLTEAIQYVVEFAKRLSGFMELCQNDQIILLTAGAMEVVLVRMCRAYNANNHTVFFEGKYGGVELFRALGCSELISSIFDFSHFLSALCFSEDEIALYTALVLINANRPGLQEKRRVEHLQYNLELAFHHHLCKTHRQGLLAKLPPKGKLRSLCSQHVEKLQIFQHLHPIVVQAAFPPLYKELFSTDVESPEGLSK
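Stably transfected Drosophila Schneider cells are the test system, with ROR gamma fused to Gal4 and luciferase under UAS control; luminescence is read after 20 hr of 700 uM copper sulfate induction at ambient temperature.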
KB-3-1 tox – kills parental KB-3-1 adenocarcinoma cells; KB-3-1 viability, CellTiter-Glo ATP luminescence, 72 h; Potency, µM (top dose mostly 46.1 µM), actives largely listed as cytotoxic; hit rate 1.4% among 400,000; AID 1347075; also: nearly all actives have a fitted effect of over 60% in size
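Luminescent ATP read-out (CellTiter-Glo) measures survival of drug-naive KB-3-1 cells after 72 h compound exposure at 37 °C. Titration series was screened from lowest to highest concentration, with DMSO vehicle plates as background controls.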
KB-V1 MDR tox – KB-V1 MDR subline cytotoxicity. KB-V1 MDR cells viability, CellTiter-Glo, 72 h. Potency, µM (doses to about 46.1 µM), hits mostly cytotoxic. hit rate 3.4% among 400,000. AID 1347076; also: nearly all actives have a fitted effect of over 60% in size
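Drug-selected KB-V1 cells, grown in DMEM lacking phenol red with 10% FBS, receive compound titrations; after three days at 37 degrees C, surviving cell ATP is quantified by CellTiter-Glo luminescence and responses normalized and curve-fitted.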
Gal4-VP16 FLuc – counter-screen for ROR gamma inhibitors: Gal4-VP16 reporter; Drosophila S2 Gal4-VP16 UAS-luciferase, luminescence, 20 h; Potency, µM (highest dose often 53.6 µM), actives largely listed as inhibitors; hit rate 3.5% among 310,000;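 also: Gal4-VP16 expression switched on by copper sulfate through the metallothionein promoter; nearly all actives have a fitted effect of over 50% in size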
MCF10A rerep – DNA re-replication induction in MCF 10a cells; Potency, µM (top dose mostly 46.1 µM), hits mostly activators; hit rate 2.9% among 350,000; MCF 10A DNA re-replication, Hoechst nuclear intensity, 48 h; also: nearly all actives have a fitted effect of over 50% in size
Hits are given with their value; i = inactive; ? = inconclusive; nt = no result given; [ ] = remark or other dose. This is a sample that favours compounds with a hit; in the whole collection about 10% have one here. Calls follow the shape of the dose curve; as a rule, active = well fitted curve in the direction sought with a large enough effect; inconclusive = small, poorly fitted or top-dose-only effect, or another doubt; inactive = no such curve, though single readings can be large; an effect the other way counts as inactive or inconclusive.

SMILES	SW480 rerep	RORgamma inh	KB-3-1 tox	KB-V1 MDR tox	Gal4-VP16 FLuc	MCF10A rerep
Cc1ccc(-c2cc3nc(-c4ccccc4)cc(N4CCOCC4)n3n2)cc1	?	?	i	i	i	16µM
O=[N+]([O-])c1cc(S(=O)(=O)C(F)(F)F)ccc1Sc1nc2ccccc2[nH]1	?	?	?	i	?	3.66µM
S=c1[nH]nc(C2CCCCC2)n1/N=C/c1ccccc1Br	i	?	i	?	?	?
Cc1cc(C(=O)NNC(=S)NC2CCCCC2)cs1	i	3.2µM	i	i	?	i
O=C(COc1ccccc1Cl)NC(=S)Nc1ccccc1N1CCCC1	?	5.6µM	i	i	7.9µM	?
O=C(N/N=C/c1ccc([N+](=O)[O-])o1)c1ccccc1-n1cccc1	2µM	i	?	?	?	23µM
COC(=O)NC(CC(C)=O)c1ccccc1 (centres undefined)	nt	i[10 µM]	nt	nt	i[10 µM]	nt
COc1ccc(C(=O)COC(=O)c2ccc(OC)c(OC)c2)cc1OC	i[9.22 µM]	i	i	i	i	i
CCc1ccc(NC(=O)C2CCCN2S(=O)(=O)c2cccc3nsnc23)cc1 (centres undefined)	nt	nt	?	i	nt	nt
CCc1ccc(C2C(C(=O)Nc3ccccc3C)=C(C)Nc3nc(SCc4cccc(OC)c4)nn32)cc1 (centres undefined)	nt	nt	i	i	nt	nt
CCc1ccc(NC(=O)N2CCN(Cc3cc(=O)n4nc(-c5ccccc5OC)sc4n3)CC2)cc1	nt	nt	i	i	nt	nt
CCCCn1nc(NC(=O)COC)c2cc3ccc(C)cc3nc21	i	i	i	?	i	i
CC1=C(C(=O)Nc2ccc(C)cn2)C(c2cnn(C)c2)C2=C(CCCC2=O)N1 (centres undefined)	0.52µM	i	i	?	i	i
CCOc1ccc(Nc2ccc(S(=O)(=O)N3CCN(C)CC3)cc2[N+](=O)[O-])cc1OCC	i	nt	i	i	nt	i
O=C(NCC(=O)N1CC=C(c2ccccc2)CC1)c1ccc(OC(F)F)cc1	?	nt	?	13µM	nt	8.2µM
COc1ccccc1-c1cc(C(F)(F)F)nc(S(=O)(=O)CCCC(=O)NC(C)C)n1	2.91µM	4.47µM	?	?	7.08µM	6.31µM
CCOC(=O)N1C/C(=C\c2ccccc2)C(=O)/C(=C/c2ccccc2)C1	?	18µM	?	i	?	?
COC(=O)c1cc2oc3ccccc3c2n1CC(=O)Nc1ccc(OC)c(OC)c1	nt	nt	i	i	nt	nt
O=C(NC1CC1)c1cc(-c2ccco2)nc2ccccc12	i	i	i	i	i	i
CCOC(=O)c1cc(S(=O)(=O)Nc2ccccc2OCC)[nH]n1	nt	nt	i	i	nt	nt
Cn1cc(C(=O)c2ccc(Cl)cc2Cl)cc1C(=O)N/N=C(\N)COc1cccc(C(F)(F)F)c1	i	2.2µM	?	?	2µM	i
COc1ccc(-c2cn3c4c(sc3n2)CCCC4)cc1	i	11µM	i	i	10µM	i
CCOC(=O)CSc1nc2nc(Cl)c(Cl)nc2[nH]1	nt	nt	i	i	nt	nt
O=C(NC12CC3CC(CC(C3)C1)C2)c1ccc(N2CCNCC2)c([N+](=O)[O-])c1	?	i	18.4µM	23.1µM	i	i
C#CCOc1c(Br)cc(/C=N/O)cc1OCC	i	i	?	?	i	?
SMILES	SW480 rerep	RORgamma inh	KB-3-1 tox	KB-V1 MDR tox	Gal4-VP16 FLuc	MCF10A rerep
CCCOc1ccc(CNC(=O)C2CCCN(c3nc4c(C)cc(C)cc4s3)C2)cc1 (centres undefined)	nt	nt	i	i	nt	nt
O=C(N/N=C/c1sc(=O)n(Cc2ccc(Br)cc2)c1Cl)c1ccco1	i	11.2µM	?	i	?	18.4µM
Cc1ccc(CSc2ncc(Cl)c(C(=O)Nc3nnc(C)s3)n2)cc1	nt	nt	i	i	nt	nt
O=C(CN1CCN(S(=O)(=O)c2ccc(Cl)cc2)CC1)NC(=O)NC1CCCCC1	i	i	?	2.31µM	i	i
O=c1[nH][nH]c(-c2ccccc2)c1-c1ccccc1	i	nt	?	i	nt	i
CCOC(=O)N1CCN(CCC(=O)c2ccc(Br)cc2)CC1	?	?	i	i	?	?
C/C(=N\NC(=O)C(C)n1nc(C)c([N+](=O)[O-])c1C)c1ccccc1O (centres undefined)	4.6µM	0.14µM	?	2.3µM	0.18µM	?
